# Laboratory results reported in PubChem BioAssay.
# Calls of active or inactive are those of the source.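 How the source made its calls: active means mean z-score across replicates of 1.96 or higher in either the MELAS or the Rieske mutant cell line; inactive means the rest.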
# Assay: survival rescue of mitochondrial mutant cells in low glucose, primary screen, MELAS cybrids, Rieske KO mouse fibroblasts, CellTiter-Glo (AID 1508586);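 further: test concentration not given here; z relative to plate mean and SD of compound and empty wells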
# Details: MELAS cybrid survival, CellTiter-Glo 48 h, stronger effect = higher value
row,Compound,z-score
1,Cc1cccc(C#Cc2ccccc2)n1,-0.0615 (inactive)
2,CC(C)N(CCC(=O)c1ccc2ccccc2c1)Cc1ccccc1,-0.331 (inactive)
3,O=c1cc(N2CCOCC2)oc2c(-c3ccccc3)cccc12,-0.417 (inactive)
4,Oc1ccc(Nc2nc(-c3ccc(Cl)cc3)cs2)cc1,-0.306
5,Oc1ccc(-c2nc(-c3ccc(F)cc3)c(-c3ccncc3)[nH]2)cc1,-0.659 (inactive)
6,O=C(c1ccc(Nc2nccc(-c3cc4ccccc4s3)n2)cc1)N1CCC(N2CCCC2)CC1,-0.0984 (inactive)
7,Cc1ccc(NC(=O)c2cccc(N(C)C)c2)cc1NC(=O)c1ccc(O)cc1,-0.437 (inactive)
8,O=C(O)Cc1cccc(OCCCN(Cc2cccc(C(F)(F)F)c2Cl)CC(c2ccccc2)c2ccccc2)c1,-0.168 (inactive)
9,O=C1c2ccccc2-c2n[nH]c3cccc1c23,-0.446 (inactive)
